# PNC inhibitor = High Content Assay for Compounds that inhibit the Assembly of the Perinucleolar Compartment | AID 2417, 2010 | PC3M PTB-GFP, PNC prevalence imaging, 16 h; active compounds read low | activity change (PNC), negative = inhibition, % at 10 µM | 140,000 tested, 3.1% active;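 active = readout at or below -70, meaning at least 70% loss of cells showing the perinucleolar compartment, a nuclear body marking cancer cells; inconclusive = readout between -30 and a set limit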;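 also: plate controls were DMSO wells for no effect and camptothecin positive control wells for full effect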
#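 Compounds are pinned in duplicate onto adhered PC3M cells stably expressing GFP-tagged PTB and incubated 16 h at 37 C. Cells are then fixed, nuclei stained with Hoechst, and PNC-positive cells counted.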
# HTT ATP protect = qHTS Multiplex Assay to Identify Dual Action Probes in a Cell Model of Huntington: Cytoprotection (ATP); PC12 HTT-Q103 induced, cytoprotection, ATP luminescence, 40 h; Potency, µM (top dose mostly 56.4 µM), without a hit: cytoprotection (ATP increase), usual class: activators; 230,000 tested, 0.14% active; AID 1471, 2008; also: potency is read from the fitted curve at half-maximal effect; % of control where 0% means no effect; nearly all actives have a fitted effect of over 45% in size
#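 Quantitative HTS on tebufenozide-induced (100 nM) PC12 cells expressing HTTQ103 exon 1–GFP; compounds tested as a concentration series; survival measured via cellular ATP.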
# HPGD block = qHTS Assay for Inhibitors of HPGD (15-Hydroxyprostaglandin Dehydrogenase) | Potency, µM, without a hit: top-dose activity change, negative = inhibition, most hits filed as inhibitors | purified HPGD, NADH fluorescence kinetic, PGE2 substrate | 15-hydroxyprostaglandin dehydrogenase [NAD(+)] (Homo sapiens), P15428 | 150,000 tested, 4.3% active; active = well fitted inhibition curve with a large enough effect, not every such curve was filed as active; inconclusive = small, poorly fitted or top-dose-only effect, or another doubt; inactive = no such curve, though single readings can be large or run the other way; also: potency is read from the fitted curve at half-maximal effect; % is scaled to controls: 0 for no effect and ±100 for the full control effect
# Target sequence (P15428 whole entry, looked up): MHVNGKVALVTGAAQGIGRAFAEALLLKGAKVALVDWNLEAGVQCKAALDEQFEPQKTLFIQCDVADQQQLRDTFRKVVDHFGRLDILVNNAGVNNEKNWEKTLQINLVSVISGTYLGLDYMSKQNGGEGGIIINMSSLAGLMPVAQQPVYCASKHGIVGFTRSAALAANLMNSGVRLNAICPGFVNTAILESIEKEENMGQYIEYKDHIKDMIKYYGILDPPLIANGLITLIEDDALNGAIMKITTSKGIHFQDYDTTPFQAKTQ
#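 20 nM HPGD preincubated 15 min at room temperature with compound in 50 mM Tris-HCl pH 8, 0.01% Tween 20. Started with 1 mM NAD+ and 30 uM prostaglandin E2; NADH fluorescence (360/450 nm) read 5 times over 30-s intervals, last minus first.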
# ALDH1A1 block = qHTS Assay for Inhibitors of Aldehyde Dehydrogenase 1 (ALDH1A1); Aldehyde dehydrogenase 1A1 (Homo sapiens), P00352; Purified ALDH1A1, NADH fluorescence, propionaldehyde substrate; Potency, µM (doses to about 75.3 µM), for the others: at the top dose activity, negative = inhibition, most hits filed as inhibitors; 220,000 tested, 7.3% active; AID 1030, 2008; active = well fitted inhibition curve with a large enough effect, not every such curve was filed as active; inconclusive = small, poorly fitted or top-dose-only effect, or another doubt; inactive = no such curve, though single readings can be large or run the other way;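 also: potency is read from the fitted curve at half-maximal effect; plate controls were no enzyme wells and a reference inhibitor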
# CBFb RUNX1 block = qHTS Assay for Compounds Blocking the Interaction Between CBF-beta and RUNX1 for the Treatment of Acute Myeloid Leukemia; Runt-related transcription factor 1 (Homo sapiens) + Core-binding factor subunit beta …; AlphaScreen CBFb-His/RUNX1-biotin binding, biochemical; Potency, µM (doses to about 59.8 µM), inactives show top-dose activity, negative = inhibition, usual class: inhibitors; 230,000 tested, under 10 active; AID 1477, 2009; also: % of control where 0% means no effect
#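 Bead-based AlphaScreen assay; binding partners His-tagged CBF-beta and biotinylated RUNX1 at 30 nM each. Compound exposure 15 min after a 20-min protein preincubation; bead step 90 min; all steps at room temperature.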
# HttQ103 aggreg = qHTS Multiplex Assay to Identify Dual Action Probes in a Cell Model of Huntington: Aggregate Formation (GFP); PC12 HttQ103-GFP aggregates, Acumen cytometry, 40 h; 220,000 tested, 1.1% active; Potency, µM (series often up to 46.1 µM), for inactives: at the top dose activity change, negative = inhibition, most hits filed as inhibitors; AID 1688, 2009; also: potency is read from the fitted curve at half-maximal effect; % is scaled to controls: 0 for no effect and ±100 for the full control effect; nearly all actives have a fitted effect of over 60% in size
#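 Inducible Q103 Huntingtin exon 1–GFP PC12 line, 1500 cells/well in phenol red free DMEM with 5% equine and 5% calf serum. Tebufenozide 100 nM induced expression; compounds titrated; aggregates quantified by cytometry.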
# * = called active by the depositor; ? = inconclusive; / = not tested or not shown; [ ] = dose if it differs, or a comment. Compounds with a hit are over-represented: about 11% of the library has one in this group of screens. Unless noted, calls follow the shape of the dose curve; as a rule, active = well fitted curve in the direction sought with a large enough effect; inconclusive = small, poorly fitted or top-dose-only effect, or another doubt; inactive = no such curve, though single readings can be large; an effect the other way counts as inactive or inconclusive.
SMILES,PNC inhibitor,HTT ATP protect,HPGD block,ALDH1A1 block,CBFb RUNX1 block,HttQ103 aggreg
O=C(CSc1nnc(-c2c[nH]c3ccccc23)o1)N(Cc1ccccc1)c1ccc(F)cc1,18.1,22.5%[10 µM],-21.5%,8.6%,-0.8%,14.8%
O=P(/C(=N/O)Sc1ccccc1)(N1CCOCC1)N1CCOCC1,?,9.7%,-3.4%,-3.5%,4.3%,22.6%
O=C(C1CCN(S(=O)(=O)c2cccnc2)CC1)N1CCCCC1,4.1,-4.5%,20µM*,6.8%,0.9%,-4.1%[9.22 µM]
CC1(C)OC(=O)C(=NNc2ccc(O)cc2)C(=O)O1,?,-22.5%,/,-9.2%,1.7%,22.4%
COc1ccc(CNc2ncncc2-c2ccccc2C(F)(F)F)c(OC)c1,/,-3.9%,/,-5.1%,/,/
O=C(NCCCN1CCOCC1)c1ccc(-n2nc(C(F)(F)F)cc2-c2cccs2)cc1,?,-80.4%[10 µM],-4.8%,9.4%,0.1%,?
CCCC(=O)Nc1ccc(Cl)c(NC(=O)c2cccnc2)c1,?,-28.9%[10 µM],-4.0%,7.3%,10.7%,-10.0%
CC/C=C\C/C=C\C/C=C\C/C=C\C=C\C(O)CCCC(=O)O (centres undefined),/,1.6%,-4.7%,-1.5%,0.7%,/
CCCCOC(=O)Nc1ccc(N(C)C)cc1,?,-0.3%[10 µM],31.6µM*,?,2.6%,21.1%
CN(C)C(CNC(C(=O)Nc1ccc([N+](=O)[O-])cc1Br)c1ccccc1)c1ccccc1 (centres undefined),/,-35.2%,/,?,-9.0%,6.3%
CC(=O)N1CCC[C@H]1C(=O)O,/,-25.4%,/,-3.7%,-1.8%,-18.2%
CN(C)Cc1c(-c2ccc(Cl)cc2)nc2ccc(Cl)cn12,/,-44.1%,/,?,-9.2%,-13.0%
CCCCCc1nnc(NC(=O)Cn2cnc3ccccc3c2=O)s1,-110.8*,15.8%[10 µM],-4.6%,1.0%,-8.6%,0.0%
Cn1c(=O)c2cc(S(=O)(=O)NC(C(=O)N3CCCCCC3)c3ccccc3)ccc2n(C)c1=O (centres undefined),?,-20.1%,-8.3%,3.16µM*,0.9%,4.7%
COc1ccc(CCNC2CC(=O)N(CCc3ccc(OC)c(OC)c3)C2=O)cc1OC (centres undefined),3.1,-11.3%,-11.3%,6.31µM*,0.5%,-12.8%
COc1cccc(C(=O)NCCOc2cc(C)cc(C)c2)c1,49.0,8.1%[10 µM],-9.5%,15.8µM*,-2.4%,-13.7%
Cc1cccc(Oc2ccc(NC(=O)c3ccccc3C(=O)O)cc2)c1,/,5.1%[10 µM],/,/,-5.0%,-12.4%[9.22 µM]
O=C(NC1CCCCC1)c1cc2nc3c(c(C(F)(F)F)n2n1)CCCC3,-29.2,-9.7%[10 µM],28.2µM*,?,15.5%,5.7%
COc1ccccc1OCCCOc1c(Cl)cc(C)cc1Cl,-1.6,41.2%[10 µM],14.1µM*,-1.9%,-16.5%,0.2%
COc1ccccc1Oc1nc2c(c(=O)n(Cc3ccccc3F)c(=O)n2C)n1C,-29.7,2.2%,14.1µM*,8.91µM*,?,-5.6%
COC(=O)c1cc(C(=O)OCC(=O)NCc2ccc3c(c2)OCO3)cc([N+](=O)[O-])c1,55.1,7.7%[10 µM],5.2%,-5.3%,2.7%,0.8%
O=C(Nc1ccc2c(c1)OCO2)N1CCN(Cc2ccco2)CC1,/,-93.4%[10 µM],/,?,8.2%,1.7%[9.22 µM]
COC(=O)C1=C(C(=O)OC)[C@@H]2Nc3ccccc3[C@@]23C[C@@H](C(=O)OC)N(S(=O)(=O)c2cccs2)C3=N1,/,-6.4%[10 µM],0.9%,17.4%[13.5 µM],20.2%[13.1 µM],/
